The source of these data is PubChem BioAssay (NCI).

Common to all, as to assay: NCI-60 one-dose screen, 48 h (100 = growth as untreated, 0 = no growth, -100 = all killed)
One assay relates to NCI-H226 lung. The following applies: 10 µM.
The next assay concerns HOP-62 NSCLC. The following applies: 10 µM.
In the next assay the test system is NCI-H460 lung. As to conditions: 10 µM.
The subject of a further assay is A549/ATCC NSCLC. The following applies: 10 µM.
The next assay concerns DU-145 prostate. As to conditions: 10 µM.
The next assay has as its system SF-268 CNS. The following applies: 10 µM.
In another assay the test system is SF-295 CNS. The following applies: 10 µM.
The next assay concerns SF-539 CNS. The following applies: 10 µM.
Another assay concerns UACC-257 melanoma. The following applies: 10 µM.
In the next assay the test system is M14 melanoma. The following applies: 10 µM.
The next assay has as its system HCT-15 colon. As to conditions: 10 µM.
The subject of the next assay is HT29 colon. As to conditions: 10 µM.
For another assay, the system named is SNB-75 CNS. As to conditions: 10 µM.
In the next assay the test system is SNB-19 CNS. As to conditions: 10 µM.
The next assay concerns U251 CNS. As to conditions: 10 µM.
The next assay deals with SK-MEL-5 melanoma. The following applies: 10 µM.
Another assay concerns UACC-62 melanoma. As to conditions: 10 µM.
The next assay deals with SK-MEL-28 melanoma. As to conditions: 10 µM.
In a further assay the test system is SK-MEL-2 melanoma. As to conditions: 10 µM.
Another assay has as its system HL-60(TB) leukemia. The following applies: 10 µM unless noted.

The panel holds about 83,000 compounds, 20% with a hit somewhere; the sample as a whole holds those more often.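 Method: cells in 96-well plates; compound added at one concentration; 48 h incubation; percent growth measured; values under 10 scored active.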 Unmarked numbers belong to inactive results. Active and inactive are the calls of the source.

In the case of `COc1cc(OC)c(/C=C/C(=O)c2nc3ccccc3n2Cc2ccc(F)cc2)c(OC)c1`, the growth with NCI-H226 lung was 72.8%; in the assay on HOP-62 NSCLC, 58.9%; in the assay on NCI-H460 lung it was 58.9%; with A549/ATCC NSCLC it was 88.6%; in the assay with DU-145 prostate it was 92.1%; with SF-268 CNS it was 72.1%. Further, the growth in the assay with SF-295 CNS is 75.7%; with SF-539 CNS, 60.9%; in the assay with UACC-257 melanoma, 98.3%; in the assay on M14 melanoma, 103%; in the assay with HCT-15 colon, 78.9%; with HT29 colon it was 90.2%. Further, the growth is 0.098% (active) in the assay with SNB-75 CNS; 51.5% in the assay on SNB-19 CNS; 101% in the assay with U251 CNS; 88.6% with SK-MEL-5 melanoma; 62.5% in the assay with UACC-62 melanoma; 92.8% with SK-MEL-28 melanoma. Moreover, the growth was 104% in the assay with SK-MEL-2 melanoma and 67.7% in the assay with HL-60(TB) leukemia.

For the molecule `C#CC[Se]C(=O)c1ccc(C(=O)[Se]CC#C)s1`, the growth is 76.5% with NCI-H226 lung; 29.8% in the assay with HOP-62 NSCLC; 40.9% in the assay on NCI-H460 lung; 31.1% with A549/ATCC NSCLC; 56% in the assay with DU-145 prostate; 105% in the assay with SF-268 CNS. Moreover, the growth in the assay on SF-295 CNS was 13.3%; in the assay with SF-539 CNS, 65.5%; with UACC-257 melanoma, 90.7%; with M14 melanoma, 73.7%; with HCT-15 colon, 93.2%; in the assay on HT29 colon, 63.6%. The growth with SNB-75 CNS is 109%; in the assay on SNB-19 CNS, 58.7%; in the assay on U251 CNS, 44.7%; in the assay with SK-MEL-5 melanoma, 96.6%; in the assay on UACC-62 melanoma it was 92.3%; with SK-MEL-28 melanoma, 104%. For the same molecule, the growth in the assay on SK-MEL-2 melanoma is 126%; in the assay on HL-60(TB) leukemia, -19.7% (active).

`COc1cc2cc(C(=O)N3C[C@@H](CCl)c4c3cc(OC(=O)N3CCN(C)[C@@H]5CSSC[C@H]53)c3ccccc43)[nH]c2c(OC)c1OC`: the growth with NCI-H226 lung is -42.7% (active); in the assay on HOP-62 NSCLC, -19.1% (active); in the assay on NCI-H460 lung, -68.9% (active); in the assay with A549/ATCC NSCLC, -58.4% (active); with DU-145 prostate, 1.52% (active); in the assay with SF-268 CNS, 2.46% (active). For the same molecule, the growth in the assay with SF-295 CNS was -43.2% (active); with SF-539 CNS it was -96% (active); in the assay on UACC-257 melanoma, -46.3% (active); in the assay on M14 melanoma, -76.2% (active); with HCT-15 colon it was -18.7% (active); in the assay with HT29 colon, -50.7% (active). In addition, the growth in the assay on SNB-75 CNS was -74.3% (active); in the assay on SNB-19 CNS, -15.4% (active); with U251 CNS, -14.6% (active); with SK-MEL-5 melanoma it was -100% (active); in the assay with UACC-62 melanoma it was -92.9% (active); in the assay on SK-MEL-28 melanoma, -94.8% (active). In addition, the growth in the assay on SK-MEL-2 melanoma was -91.8% (active).
